Our source for the Potency and outcome values is PubChem BioAssay (NCATS).

Inconclusive results are not listed. A call without a number means that no potency is given here. Active and inactive are the calls of the source. The call rests on the fitted dose curve; in most records, active means well fitted inhibition curve with a large enough effect; inconclusive means small, poorly fitted or top-dose-only effect; inactive means flat fitted curve, though single readings scatter.

Glutathione peroxidase 1 (Homo sapiens), sequence (P07203 whole entry, looked up): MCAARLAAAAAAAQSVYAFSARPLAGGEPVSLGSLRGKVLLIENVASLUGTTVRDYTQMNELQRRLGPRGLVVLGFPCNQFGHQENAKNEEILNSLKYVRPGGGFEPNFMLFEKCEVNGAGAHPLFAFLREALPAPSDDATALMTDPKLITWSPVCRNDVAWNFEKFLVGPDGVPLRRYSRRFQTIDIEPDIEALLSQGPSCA

This test deals with Glutathione peroxidase 1 (Homo sapiens) (UniProt P07203). As to the kind of experiment: Primary qHTS Assay for Inhibitors of Recombinant Selenoprotein Glutathione Peroxidase 1 (GPX1) (AID 1845191). Further: nearly all actives have a fitted effect of over 65% in size. The note with it: recombinant GPX1, GR-coupled NADPH fluorescence, 15 min; series mostly up to 48.8 µM. The method in brief:
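GR-coupled readout: NADPH consumption tracked by fluorescence, ex 340/em 450 nm, at t=0 and after 15 min at RT. Final mix 10 nM GPX1, 1 mM GSH, 0.5 mM CHP, 0.5 mM NADPH, 100 nM GR, 0.01% BSA, following 30 min enzyme–compound preincubation.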
For orientation: In qHTS, concentration-response curves come from the screen itself.
`CC(=O)OC1CC(O)C2(C)C(CC(OC(C)=O)C3(C)C2CCC2(C)C(c4ccoc4)C(=O)C4OC423)C1(C)C` (stereo not given): the Potency entry was “inactive”.

With `CN1C(=O)c2ccccc2NC(=O)C1Cc1ccccc1` (stereo not given), the Potency entry is “inactive”.

Regarding `C=C1[C@@H]2CC[C@@]3(C)[C@H](c4ccoc4)OC(=O)C[C@]13O[C@H]1CC(=O)C(C)(C)[C@H](C(OC(C)=O)C(=O)OC)[C@]12C` (stereo not given in full), the Potency result was “inactive”.

Regarding `C[C@]12Cc3cn4c(nc3C=C1CCC1C2CC[C@@]2(C)[C@H]1CC[C@@]2(O)C#N)nc1ccccc14` (stereo not given in full), the Potency entry is “inactive”.

On to `C/C=C(\C)C(=O)O[C@H]1[C@H](OC(C)=O)[C@]2(CO)[C@H](O)[C@H](O)[C@]3(C)C(=CCC4[C@@]5(C)CC[C@H](O[C@@H]6O[C@H](C(=O)O)[C@@H](O)[C@H](O[C@@H]7OC[C@H](O)[C@H](O[C@@H]8OC[C@H](O)[C@H](O)[C@H]8O)[C@H]7O)[C@H]6O[C@@H]6O[C@H](CO)[C@@H](O)[C@H](O)[C@H]6O)C(C)(C)C5CC[C@]43C)[C@@H]2CC1(C)C` (stereo not given in full), for which the outcome is “inactive [at 9.52 µM]”.

As to `CCc1[nH]c2ccc(OC)cc2c1CCN(C)C`, the Potency entry is “inactive”.

Take `O=c1[nH]cc(N(CCCl)CCCl)c(=O)[nH]1`: the Potency entry is “inactive”.

`CCCN1CCc2cccc3c2[C@H]1Cc1ccc(O)c(O)c1-3`: the Potency entry is “inactive”.

For the compound `COC(=O)C1(C)CCC(=O)C2(C)c3c(O)cc(C(C)C)cc3C(O)C(OC(C)=O)C12` (stereo not given), the Potency entry was “inactive”.

With `CC(C)(C)c1cc(C=C(C#N)C#N)cc(C(C)(C)C)c1O`, the Potency result was “inactive”.

As to `CN1C(=O)c2ccccc2NC(=O)[C@]12O[C@@H]2c1ccccc1`, the Potency result was “inactive”.

With `O=C(N1CCOCC1)N1CCN(c2ccc(Cl)cc2)CC1`, the Potency entry was “inactive”.

For `COC(=O)C12C(=O)C(C)(O)C(=O)C1(C)C(C)=CC1C34CCC(OC3=O)C(C)(CO)C4CCC12C` (stereo not given), the Potency result was “inactive”.

Take `CCCN1CC[C@@H]2c3cc(O)ccc3CC[C@@H]21`: the Potency entry is “inactive”.

In the case of `CCCN1CCc2cc(O)cc3c2[C@H]1Cc1ccc(O)c(O)c1-3`, the Potency result was “inactive”.

Regarding `CN1CC[C@@]2(C)c3cc(O)ccc3N(C)C12` (stereo not given in full), the Potency entry was “inactive”.

`CCn1cnc2c(Nc3cccc(Cl)c3)nc(N[C@@H]3CCCC[C@@H]3N)nc21`: the Potency entry was “inactive”.

`O=[N+]([O-])c1cc(O)c(O)c([N+](=O)[O-])c1`: the Potency entry was “inactive”.

Take `NC(=O)CI`: the Potency result was “inactive”.

On to `O=C1OC2(c3cc(Br)c(O)cc3Oc3c2cc(Br)c(O)[c]3[Hg])c2ccccc21` (stereo not given), for which the Potency entry is “inactive”.

As for `COC(=O)[C@@]12C(=O)C(C)C(=O)[C@]1(C)C(C)=C[C@H]1[C@]3(C=O)CC[C@H](OC(C)=O)C(C)(C)[C@H]3CC[C@@]12C` (stereo not given in full), the Potency entry was “inactive”.

Take `OCCCCC#Cc1cncc(OC[C@@H]2CCN2)c1`: the Potency result was “inactive”.

Take `CN(N=O)c1cc(O)ccc1O`: the Potency result is “inactive”.

Turning to `CC(N)c1cccc(Cl)c1Cl` (stereo not given), the Potency entry was “inactive”.

With `NCC(O)c1cc(O)c(O)cc1F` (stereo not given), the Potency result is “inactive”.

As to `CCCN1CCC[C@@H](c2cccc(O)c2)C1`, the Potency result is “inactive”.

Consider `c1ccc2cc(CC3=NCCN3)ccc2c1`, for which the Potency entry was “inactive”.

Regarding `COc1ccc2[nH]c3c(c2c1)CCNC3`, the Potency entry was “inactive”.

On to `CN(N=O)c1ccc(O)c(O)c1`, for which the Potency entry is “inactive”.

Turning to `CN1CCc2cc(O)cc3c2[C@H]1Cc1ccc(O)c(O)c1-3`, the Potency entry was “inactive”.
